Activity change, negative = inhibition data for 39 compounds are collected here from PubChem BioAssay (NCATS).

Records with an inconclusive call do not appear. A number with no mark means an inactive call. Active and inactive are the calls of the source. Calls follow the shape of the dose curve; as a rule, active = well fitted curve in either direction with a large enough effect (not every such curve was filed as active); inconclusive = small, poorly fitted or top-dose-only effect, or another doubt; inactive = flat fitted curve, though single readings scatter.
% is scaled to controls: 0 for no effect and ±100 for the full control effect.

The first test in a line: AP1 Signaling Pathway (AID 357).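 Also: ME-180 reporter cells stimulated with EGF at its EC50 level.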 The note with it: ME-180 (cervical carcinoma) AP-1-bla reporter, EGF-induced, beta-lactamase ratio, 5 h; at 17.2 µM (top of the series) unless noted. In a few lines:
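Beta-lactamase reporter under AP-1 response element, ME-180 background. Stimulus: EC50 EGF. Compound exposure 5 h, 37 °C. Detection: CCF4, 2.5 h RT, 460/530 nm. Values: AC50 from titration.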
With `Cc1[nH]nc2cn[nH]c12`, the activity change, negative = inhibition is -10.4%.

On to `COc1ccc(CCNC(=O)c2ccc(=O)[nH]n2)cc1OC`, for which the activity change, negative = inhibition is -1.15%.

Regarding `CCOC(=O)c1ccccc1OCc1cc(/C=N/n2cncn2)ccc1OC`, the activity change, negative = inhibition was -21.7%.

On to `COC(=O)C(NC(=O)c1ccccc1)(Nc1nccs1)C(F)(F)F` (stereo unspecified), for which the activity change, negative = inhibition was 6.27%.

Regarding `CC1(c2ccco2)NC(=O)NC1=O` (stereo unspecified), the activity change, negative = inhibition was 5.26%.

On to `Cn1ncc(N=Cc2ccccc2O)c1C(=O)Nc1ccccc1`, for which the activity change, negative = inhibition was -7.55%.

In the case of `CC12CN3CC(C)(CN(C1)C3c1ccc(Cl)cc1Cl)C2O` (stereo unspecified), the activity change, negative = inhibition is 3.94%.

In the case of `C/C=C/c1ccccc1OCc1ccc(C(=O)O)o1`, the activity change, negative = inhibition is -6.57%.

Take `COc1ccc(-c2cn3ccsc3n2)cc1`: the activity change, negative = inhibition was 11.1%.

As to `COc1ccc(C2C(C(C)=O)=C(O)C(=O)N2c2nccs2)cc1OC` (stereo unspecified), the activity change, negative = inhibition was -6.01%.

Take `Cc1cc(/C(O)=C2\C(=O)C(=O)N(CCN(C)C)C2c2ccncc2)ccc1OCc1ccccc1` (stereo unspecified): the activity change, negative = inhibition is -14.5%.

Consider `COCc1n[nH]c(=S)n1-c1cccc2ccccc12`, for which the activity change, negative = inhibition is -1.13%.

As for `CSc1nnc2n(C3CCCCC3)c(=O)c3c4c(sc3n12)CCCC4`, the activity change, negative = inhibition was 19.1%.

For the compound `C=C1[C@@H](C)C2[C@H](Cc3ccccc3)NC(=O)[C@]23OC(=O)CC[C@H](O)CCC[C@H](C)C/C=C/[C@H]3[C@@H]1O` (stereo partly specified), the activity change, negative = inhibition is -80.8% (active).

For the compound `C=CCSc1nc(C)c(CC=C)c(=O)[nH]1`, the activity change, negative = inhibition is -0.627%.

Take `CCN(CC)CCN1C(=O)C(=O)/C(=C(/O)c2c(C)[nH]c(C(=O)OC)c2C)C1c1ccccc1` (stereo unspecified): the activity change, negative = inhibition is 2.47%.

Take `COC(=O)CSc1ncnc2c1sc1nc(-c3ccco3)c3c(c12)CC(C)(C)OC3`: the activity change, negative = inhibition is -2.46%.

For the compound `COc1ccc(OCC(O)CN2C(=O)NC(C)(C)C2=O)cc1` (stereo unspecified), the activity change, negative = inhibition is -11.2%.

As to `CCC(NC(=O)NC1=NCCS1)(C(F)(F)F)C(F)(F)F`, the activity change, negative = inhibition was 8.03%.

Regarding `CCOC(=O)c1c(C)n(C)c2ccc(OC)c(NC(=O)CCN3CCSCC3)c12`, the activity change, negative = inhibition was 2.45%.

In the case of `CCOC(=O)c1cc2c(=O)n3ccccc3nc2n(Cc2ccccc2Cl)c1=N`, the activity change, negative = inhibition was -18.6%.

A further test can be described thus: NFAT Signaling Pathway (AID 444).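 Also: carbachol stimulus at about its EC50 of 1 µM final.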 The settings on record: Jurkat NFAT-bla M1, carbachol, beta-lactamase ratio, 5 h; at 17.2 µM (top of the series) unless noted. Put shortly: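 Jurkat cells carrying an NFAT-driven β-lactamase reporter and co-transfected muscarinic M1 receptor were treated with compound plus carbachol (1 uM final, an EC50 level) for 5 h at 37 °C. CCF4 loading followed for 1 h at RT; 460/530 nm ratio gave %activity.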
Consider `CCC1=Nc2ccccc2NC2=C1C(=O)CCC2`, for which the activity change, negative = inhibition is -0.948%.

On to `CC(C)c1nc2n[nH]c(N)c2c2c1CCCC2`, for which the activity change, negative = inhibition is 6.42%.

As for `Cc1noc(NS(=O)(=O)c2ccc(NC(=O)COc3ccccc3)cc2)c1C`, the activity change, negative = inhibition is 1.26%.

For the compound `c1cc2c(cc1C1=Nn3c(nnc3C3CCCCC3)SC1)OCO2`, the activity change, negative = inhibition is 14.4%.

`C[C@@H]1C[C@H](Nc2ccccc2)c2ccccc2N1C(=O)c1cccnc1`: the activity change, negative = inhibition is -3.58%.

As for `Cc1cc(=O)oc(C)c1C(=O)N1CCN(C)CC1`, the activity change, negative = inhibition is 17.3%.

With `CC(C)c1cc(NCCCN2CCOCC2)n2c(nc3ccccc32)c1C#N`, the activity change, negative = inhibition was -9.44%.

Take `Cc1cc(-c2ccc(F)cc2)nc2cc(C(N)=O)nn12`: the activity change, negative = inhibition is -2.99%.

`Cc1cc(C)n(-c2nnc(C)n2/N=C/c2ccco2)n1`: the activity change, negative = inhibition is -7.08%.

As for `CC(=O)c1c(N)nc2n(c1=O)CCCCC2`, the activity change, negative = inhibition is -9.74%.

Consider `FC(F)(F)c1cccc(N2CCc3cn[nH]c32)c1`, for which the activity change, negative = inhibition is 0.155%.

As for `O=C(NCCO)C1(c2ccccc2)CCCC1`, the activity change, negative = inhibition is -7.5%.

In the case of `COc1ccccc1C(CC(=O)Nc1nccs1)c1ccco1` (stereo unspecified), the activity change, negative = inhibition is -20.1%.

Turning to `c1ccc(Cc2nn[nH]n2)cc1`, the activity change, negative = inhibition is -3.11%.

Take `CC(=O)c1ccc(C#CC(C)(C)O)s1`: the activity change, negative = inhibition was -7.12%.

For `COC(=O)C1=C(N)Oc2cc(C)oc(=O)c2C1c1ccncc1` (stereo unspecified), the activity change, negative = inhibition is 4.62%.

Regarding `N#Cc1nc(-c2cccs2)oc1NCCN1CCOCC1`, the activity change, negative = inhibition is -7.03%.

For `COc1cccc2c(=O)c(SC(F)(F)C(F)C(F)(F)F)c(C)[nH]c12` (stereo unspecified), the activity change, negative = inhibition is 4.93%.

In the case of `Cc1[nH]nc2cn[nH]c12`, the activity change, negative = inhibition is 6.17%.

In the case of `COc1ccc(CCNC(=O)c2ccc(=O)[nH]n2)cc1OC`, the activity change, negative = inhibition was -8.89%.

`CCOC(=O)c1ccccc1OCc1cc(/C=N/n2cncn2)ccc1OC`: the activity change, negative = inhibition was 8.94%.

Turning to `COC(=O)C(NC(=O)c1ccccc1)(Nc1nccs1)C(F)(F)F` (stereo unspecified), the activity change, negative = inhibition was 2.67%.

As for `CC1(c2ccco2)NC(=O)NC1=O` (stereo unspecified), the activity change, negative = inhibition is 1.83%.

`Cn1ncc(N=Cc2ccccc2O)c1C(=O)Nc1ccccc1`: the activity change, negative = inhibition is 7.01%.

Take `CC12CN3CC(C)(CN(C1)C3c1ccc(Cl)cc1Cl)C2O` (stereo unspecified): the activity change, negative = inhibition is -12%.
